Measured values published in the supplement of paper PMC11417369.
± gives the standard deviation of the averaged measurements. The full ranking holds about 25,000 sequences; the median of “ln(normalized median fluorescence intensity)” is about 10, and the highest 2% start at about 12. The sample as a whole holds a higher share of the highest values than the screen did.

System: PfAP2-G AP2 domain (GST-tagged)
Experiment: gcPBM binding intensity (ln(normalized median fluorescence intensity)); higher = stronger DNA binding
Procedure, shortened: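 GST-tagged P. falciparum DNA-binding domains, expressed in E. coli (about 25 μg on average), were applied for 1 h to an Agilent 4 × 180k array of primer-extended double-stranded 36-bp intergenic genomic probes plus negative controls. The binding buffer was 1× PBS with 1% milk, 0.2 mg/ml BSA, 0.5% salmon testes DNA and 0.03% Triton X-100. Bound protein was detected with Alexa488 anti-GST antibody and scanned at 488 nm. Binding intensity is the highest Masliner-normalised natural-log median intensity across replicate spots of either probe orientation.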

| Sequence | gcPBM binding intensity (ln) |
| --- | --- |
| TGTACGAGTCGTAGAGTGCAGTCTGGAGAAACGTAC [GTGCAC_site9682] | 11 ± 0.47 |
| TAGTATAAAATTATGTGTACACAAATATAACTTTTC [XGTACX_site5971] | 11.6 ± 0.78 |
| AGGAAAAAAAAAATGACACACATATTTGAATTAAAA [CACACA_site1352] | 9.965 ± 0.007 |
| TATATTATAGGTTGTGTACACATATTATATAGTACT [CACACA_site4583] | 11.6 ± 0.88 |
| TTTTTAATCCTTTGCGCATGTAAAATTATATATTTT [TGCATGCA_site306] | 10.1 ± 0.11 |
| TTACATATTTTTTAACGTACATAAATATATATGTAT [XGTACX_site8406] | 11.4 ± 0.79 |
| TATATACACATATATAAACACACAAAAAAAAAAAAA [CACACA_site8626] | 9.89 ± 0.48 |
| TCTTTTAAACAGTACACACACACATATATATATATA [CACACA_site924] | 11.2 ± 0.69 |
| TTAGCTACACGCTAATGTACACAAATACAAAGAAAA [XGTACX_site3993] | 11.4 ± 0.71 |
| CTTTTAATTATAAAATGTACTTAAAAATAATAATAC [XGTACX_site635] | 11.1 ± 0.88 |
| ATAGCCAAAAATCATGCACACCTAAAAAAAAAAAAA [CACACA_site8826] | 10.1 ± 0.6 |
| TTACATGTACAAAAGTTGCACTTCATACACTTTTAT | 11.1 ± 0.61 |
| TTTTTTTTATTAGTGTGTACGCATTTATTTATACAT [XGTACX_site1599] | 11.7 ± 0.88 |
| TTTGTTCATATGAAATGTACAAAAAAAAAAAAAAAA [XGTACX_site8849] | 10.8 ± 0.77 |
| AAATAAAAAAGTAGTACACACTTCACGATATTTTTT [CACACA_site6015] | 11.6 ± 1 |
| AAATTAATGTATATGTGAAGCAAGGGATGCGGCAGA [CACACA_negctrl_site406] | 10.2 ± 0.12 |
| TTAAAATTAAAATACGTACACACCTTATCTTTTTGG [CACACA_site7982] | 11.6 ± 0.81 |
| ACATAAATAATAAAAACACACATATGTACAGATATA [CACACA_site5112] | 11.1 ± 0.59 |
| AATAAATTTAGACACACACACACATATAAATAAATA [CACACA_site6531] | 10.1 ± 0.13 |
| CCATTTACAAAAAGGAGTACACAAATATATGTTTAA [XGTACX_site649] | 11.6 ± 0.93 |
| AATGTTTATTTTGTTTGTACATAAAATGAATAAAAT [XGTACX_site1456] | 11.1 ± 0.77 |
| AATATGGTTATATATATATATATATATATATATATT [GTGCAC_negctrl_site566] | 9.67 ± 0.071 |
| AGAAAAAAAAAAAAATGTACAGACTTTTTCTTATAA [XGTACX_site6481] | 11 ± 0.55 |

| Sequence | gcPBM binding intensity (ln) |
| --- | --- |
| AAAAAAAAATATATATATATATATATAAATAAATTT [CACACA_negctrl_site519] | 9.315 ± 0.007 |
| AAATTATATATGATGTGTACATAAATATATACACAT [XGTACX_site8761] | 11.4 ± 0.83 |
| TTTCATTTTAGAAGTACACACAAAAAATAAAATAAT [CACACA_site2141] | 11.6 ± 0.92 |
| TAATTGTACGCCAATACACACAGAATTATAATGTAG [CACACA_site6201] | 11.5 ± 1 |
| TCTTCACCACGTGGAAGTACATAAAAAGATACACAA [XGTACX_site4747] | 11.4 ± 0.93 |
| TAATAAATAAGACACACACACATATATATATATTAT [CACACA_site1389] | 10.01 ± 0.042 |
| ATTCGGATCTATAAGTGTACACAATCTAGCGAAAAG [XGTACX_site3088] | 11.5 ± 0.83 |
| TAAAAAATAAATATATGTACGCAATAAATGTGTTAA [XGTACX_site4043] | 11.6 ± 1.1 |
| TTTTGATCATCCAAAATATCTTCATCTGAACTACTA [CACACA_negctrl_site939] | 9.84 ± 0.042 |
| ATATGCCTAATAAAATGTACGTTTGTTTTATTTATT [XGTACX_site3833] | 11 ± 0.49 |
| TTTTTTTTTTTTTAATGTACCCATGGGCACATAGGT [XGTACX_site486] | 11.4 ± 1 |
| TATATATAAAAAAAAAGTACATATAATATAATATTT [XGTACX_site7902] | 11.5 ± 1 |
| ATTTAAATAATATGTACACACATTTAAAAAGTTATA [CACACA_site7347] | 11.6 ± 0.94 |
| TAAGGTTCATTAAAGTGTACACATAAATACCGTAAC [XGTACX_site8212] | 11.6 ± 0.95 |
| TACCTAATATGTTATACACACATTAGAAGTACATAT [CACACA_site5375] | 11.6 ± 1.1 |
| TTTTAAATTTAGTGTAGTACACTTTTTTCAAATATA [XGTACX_site4659] | 11.7 ± 1.2 |
| ATTTTTTAAAATATTTGTACATATATAATGCATATA [XGTACX_site7026] | 11 ± 0.64 |
| ATAAAAAAAATAAAAAGTACAAAAAAAAAAAATGGA [XGTACX_site136] | 11.3 ± 0.71 |
| TATTTCAAATGTTATGTGCACATATTAATCCTACTT [GTGCAC_site9738] | 10.5 ± 0.28 |
| ATAAATACACACAAGTGTACATACTTCTATAAATAT [XGTACX_site1845] | 11.3 ± 0.96 |
| GTATATATATTTGTACGTACATATTGTTGTAAACAC [XGTACX_site8833] | 11.7 ± 0.71 |
| TTTTTTTTGTGTATTTGTACATAATATATATATATA [XGTACX_site7092] | 10.9 ± 0.49 |
| ATTATATATATCAGGTGTACGTAAAAAAAATGGACG [XGTACX_site1028] | 11.9 ± 0.81 |

| Sequence | gcPBM binding intensity (ln) |
| --- | --- |
| GACAAATTATTGTGTACACAATATTATTATATATAC [CACACA_site6020] | 11.6 ± 0.89 |
| TTATTTTTTAGTAGTACACACTTTTTGTACCTTTTA [CACACA_site4503] | 11.8 ± 1.1 |
| ATTTTTGTACACTTCTTTTTTTTTTTTCTTTTATGT [CACACA_negctrl_site1323] | 11.4 ± 0.68 |
| GAATGGACGTTAGGGGGTACGTATAAAATTTATCAA [XGTACX_site683] | 11.7 ± 0.81 |
| ATGGAAATATATACATGTACATAAATATATATATAT [XGTACX_site8391] | 11.2 ± 0.61 |
| AAAGTAAAAACACATACATGCATATACACATATAAC [TGCATGCA_site341] | 9.9 ± 0.12 |
| ACATTCATAAAAAAAAGTACATTTTTTATAAAAGAA [XGTACX_site6197] | 11.4 ± 0.75 |
| TCTTTAATGATGTGTACACAAGAAAACATTGTTAAG [CACACA_site5299] | 11.7 ± 0.89 |
| GAAAAAAATGAAATTAGTACTTATCTTAAATTTTTA [XGTACX_site1018] | 10.8 ± 0.47 |
| AAAATAATGTTTATATGTACATATATATATATATAT [XGTACX_site8815] | 11 ± 0.57 |
| TGGTGATATACGAAATGTACGCAAATCACAAAATAA [XGTACX_site8836] | 11.5 ± 0.98 |
| ATATAATTTAATTTCTGTACATAAGAGAAAAAACAA [XGTACX_site4865] | 11.1 ± 0.64 |
| CACATATATACACATACACACACACCCATACACCCA [CACACA_site8505] | 10.5 ± 0.39 |
| TATTCATATTCCAAGTGTACACATAAATCCCTAATA [XGTACX_site4131] | 11.5 ± 0.9 |
| AAATATTTTGCATACACATGCAAATATTTTTTACAT [TGCATGCA_site554] | 9.8 ± 0.11 |
| TGACTTTGTTGAATTTGTCCTCTTAACTCATAATAT [GTGCAC_negctrl_site217] | 10.6 ± 0.48 |
| TTTCTTTTTGTTCGTGTACACACATGAAATTTATAA [CACACA_site8466] | 11.6 ± 0.86 |
| ATATTATAAATATAATGTACGTTTTAATTTCATGTT [XGTACX_site3557] | 11.2 ± 0.79 |
| GAGAAAAGGAAATTCACACATATAAAGAAAGATCTA [CACACA_site5420] | 9.865 ± 0.064 |
| ATCCTTTATTTTTTTTGTACATAAAAATAACTCGAG [XGTACX_site3885] | 11.1 ± 0.62 |
| ATATATATATAGTACGCACACATAGTTGTACATTAA [CACACA_site2787] | 12 ± 1.3 |
| AAAACAAATGAGTACACACACATAAAAGTTGAAAAT [CACACA_site6238] | 11.8 ± 1.3 |
| TAGCGCATAAAAAAAAAAAAATATATACTAATAAAT [GTGCAC_negctrl_site276] | 9.57 ± 0.071 |

| Sequence | gcPBM binding intensity (ln) |
| --- | --- |
| GTATATTTCTTTAAATGTACACATTTTTTTAAAGAG [XGTACX_site1225] | 11.4 ± 0.98 |
| AAATAAGAAAAAGCGCGTACACATAACATTTTTATA [XGTACX_site8807] | 11.7 ± 0.93 |
| TAAAAATAAAGAAAATGTACATAAATAATAATACAT [XGTACX_site2278] | 11.2 ± 0.69 |
| AATAAAAATAATGAATGTACATATATATATACAATA [XGTACX_site3342] | 10.9 ± 0.4 |
| AAACGTGCGTATATGTGTACGCATATATATATATAT [XGTACX_site5252] | 11.6 ± 1 |
| AATTTATTAGATAGATGTACATTTTAATAAAAGTAG [XGTACX_site6819] | 11.1 ± 0.67 |
| ATTTATATTTAATATACACACATTATTTTTTTATAT [CACACA_site574] | 9.955 ± 0.021 |
| TATATATTATATATATGTACATAATTCCATGTTTAG [XGTACX_site3943] | 11.2 ± 0.81 |
| GATATATATATTCACACACACATGGAAATATATATA [CACACA_site382] | 9.88 ± 0.028 |
| ATATATACCTAAGACACACACATATAGATTTATATA [CACACA_site6498] | 9.97 ± 0.028 |
| TTTTATTTATATTATACACACAAGGAAAAAAAAAAA [CACACA_site7690] | 10.2 ± 0.26 |
| GTATTATAAAAAGGAAGTACATATATACATATTATA [XGTACX_site1271] | 11.3 ± 0.75 |
| AAGAAAAAACAAACATGTACACATAATTTAGTTTTT [XGTACX_site3121] | 11.4 ± 0.89 |
| ATAGTATTTTTTATTACACACAAATAAAAAGAAAAA [CACACA_site2087] | 10.2 ± 0.26 |
| ATTTTATAACATTCATGTACACATTTCATTTATTTG [XGTACX_site3028] | 11.3 ± 0.77 |
| GAGATATAAAAGTGTACACATATTGTTATCCATATT [CACACA_site5441] | 11.8 ± 1 |
| ATATATATAATTTAAAGTACATATTTAAGAATGAAA [XGTACX_site2238] | 11.1 ± 0.67 |
| GTAAATAATAAACACCGTACATGGTATAATTCAATG [XGTACX_site3655] | 10.7 ± 0.33 |
| ATATATATATATGTGTGTACTTATTTATTTATTTGT [XGTACX_site549] | 11.5 ± 1 |
| ATATATTCATTTTTATGTACGTAAATTGTAAATTGG [XGTACX_site8242] | 11.6 ± 0.92 |
| AAAAAAAAAAAAAAAAGTACATATATATATAATTAT [XGTACX_site7836] | 11.7 ± 0.89 |
